# Reference: PubChem BioAssay (NCI)
# Compounds without any hit were thinned out: in the full panel of roughly 79,000, 15% have a hit. Unmarked numbers belong to inactive results. Active and inactive are the calls of the source. No stated cut-off is given here; in the data, active means growth inhibition above about 70%; inactive means the rest.
# What was measured:
# [1] = NCI Yeast Anticancer Drug Screen. Data for the rad52 strain (AID 147);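 further: 0% = growth of vehicle-treated control cultures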; conditions: S. cerevisiae rad52 mutant growth inhibition, active compounds read high
# Method in brief: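 Growth of repair-deficient yeast cells was compared between compound-treated and vehicle-treated cultures to give percent inhibition.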
# [2] = NCI Yeast Anticancer Drug Screen. Data for the wt1 strain (AID 149);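 further: 0% = growth of vehicle-treated wt1 cultures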; conditions: S. cerevisiae wt1 strain (SPY 50644) growth inhibition, active compounds read high
# Method in brief: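 Vehicle-normalised growth inhibition; strain wt1; compound exposure.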
# [3] = NCI Yeast Anticancer Drug Screen. Data for the rad50EPP+ strain (AID 151);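 further: 0% = growth of vehicle-treated control cultures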; conditions: S. cerevisiae rad50 mutant strain, active compounds read high
# Method in brief: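 Measured: growth inhibition of rad50EPP+ yeast. Reference: vehicle-treated controls. Screen uses strains with defined genetic alterations in DNA damage repair or cell cycle control.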
# [4] = NCI Yeast Anticancer Drug Screen. Data for the mgt1 strain (AID 153); conditions: S. cerevisiae mgt1 mutant growth inhibition, active compounds read high
# Method in brief: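 Compounds were applied to mgt1 mutant yeast, and growth was then compared against vehicle-treated control cultures to give percent inhibition.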
# [5] = NCI Yeast Anticancer Drug Screen. Data for the rad50 strain (AID 155);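 further: 0% = growth of vehicle-only cultures of the same strain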; conditions: S. cerevisiae rad50 strain growth inhibition, active compounds read high
# Method in brief: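 A DNA repair-deficient yeast mutant serves as the test organism; compound-induced growth inhibition is calculated against vehicle-treated cells.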
# [6] = NCI Yeast Anticancer Drug Screen. Data for the mec2-1 strain (AID 157); conditions: S. cerevisiae mec2-1 strain, active compounds read high
# Method in brief: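 Compounds were applied to mec2-1 yeast cells. Their growth was then compared with that of vehicle-treated cultures to give growth inhibition.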
# [7] = NCI Yeast Anticancer Drug Screen. Data for the rad14 strain (AID 159);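 further: 0% = growth of vehicle-treated control cultures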; conditions: S. cerevisiae rad14 strain growth inhibition, active compounds read high
# Method in brief: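 Vehicle-treated cultures served as the baseline for growth inhibition of a DNA repair-mutant yeast strain exposed to each compound.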
# [8] = NCI Yeast Anticancer Drug Screen. Data for the sgs1 mgt1 strain (AID 161);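 further: 0% = growth of cultures given vehicle only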; conditions: S. cerevisiae sgs1 mgt1 strain, active compounds read high
# Method in brief: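 Compounds are added to genetically altered yeast, and growth is compared with cultures given vehicle alone to give percent inhibition.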
# [9] = NCI Yeast Anticancer Drug Screen. Data for the CLN2oe strain (AID 163);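 further: 0% = growth of vehicle-only control cultures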; conditions: S. cerevisiae CLN2oe strain, active compounds read high
# Method in brief: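 Cells of an engineered yeast line with disturbed cell-cycle regulation are treated with compound. Inhibition of growth is then calculated relative to the vehicle-treated reference.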
# [10] = NCI Yeast Anticancer Drug Screen. Data for the cln2 rad14 strain (AID 165);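 further: 0% = growth equal to vehicle treated cultures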; conditions: S. cerevisiae cln2 rad14 strain, active compounds read high
# Method in brief: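 Strain: cln2 rad14 yeast, altered in cell cycle control and DNA damage repair. Read-out: growth inhibition vs vehicle.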
# [11] = NCI Yeast Anticancer Drug Screen. Data for the bub3 strain (AID 167); conditions: S. cerevisiae bub3 mutant strain, active compounds read high
# Method in brief: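 Inhibition values come from growth of compound-treated mutant yeast normalised to vehicle-treated controls.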
# [12] = NCI Yeast Anticancer Drug Screen. Data for the wt2 strain (AID 169);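 further: 0% = growth of vehicle-treated yeast cultures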; conditions: S. cerevisiae wt2 strain growth inhibition, active compounds read high
# Method in brief: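 Growth of compound-treated yeast is measured and expressed as inhibition relative to vehicle-only controls.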
# [13] = NCI Yeast Anticancer Drug Screen. Data for the mlh1 strain (AID 171);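 further: 0% = growth of vehicle-treated control cultures of the same strain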; conditions: S. cerevisiae mlh1 strain growth inhibition, active compounds read high
# Method in brief: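 Test agents were incubated with yeast bearing a defined DNA damage repair or cell cycle control alteration; values are growth inhibition normalised to vehicle-treated cultures.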
# [14] = NCI Yeast Anticancer Drug Screen. Data for the sgs1 strain (AID 173);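 further: 0% = growth of vehicle-only control cultures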; conditions: S. cerevisiae sgs1 mutant, active compounds read high
# Method in brief: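 Strain with an altered DNA repair or cell cycle pathway exposed to compound. Growth then measured. Value = inhibition versus vehicle control.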
# [15] = NCI Yeast Anticancer Drug Screen. Data for the mlh1 rad18 strain (AID 175); conditions: S. cerevisiae mlh1 rad18 strain growth inhibition, active compounds read high
# Method in brief: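 A repair-deficient yeast strain is exposed to test compound, and growth is scored relative to vehicle-treated controls.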
# [16] = NCI Yeast Anticancer Drug Screen. Data for the rad18 strain (AID 177); conditions: S. cerevisiae rad18 mutant growth inhibition, active compounds read high
# Method in brief: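 DNA-repair-defective yeast; compound treatment; growth inhibition scored against vehicle.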
# [17] = at 5.0 µM (retest, dose inferred, filed as 0.5)
# [18] = at 50.0 µM (retest, dose inferred, filed as 5.0)
smiles,measurement,setting,value
O=[n+]1c2ccccc2n([O-])c2cc(Br)ccc21,growth inhibition,[1]; at 1.2 µM,94% (active)
same,growth inhibition,[1]; at 3.7 µM,98% (active)
same,growth inhibition,[1]; at 11.0 µM,98% (active)
same,growth inhibition,[1]; at 33.0 µM,98% (active)
same,growth inhibition,[1]; at 100.0 µM,98% (active)
same,growth inhibition,[2]; at 1.2 µM,7%
same,growth inhibition,[2]; at 3.7 µM,43%
same,growth inhibition,[2]; at 11.0 µM,82% (active)
same,growth inhibition,[2]; at 33.0 µM,99% (active)
same,growth inhibition,[2]; at 100.0 µM,98% (active)
same,growth inhibition,[3]; at 1.2 µM,96% (active)
same,growth inhibition,[3]; at 3.7 µM,98% (active)
same,growth inhibition,[3]; at 11.0 µM,99% (active)
same,growth inhibition,[3]; at 33.0 µM,99% (active)
same,growth inhibition,[3]; at 100.0 µM,97% (active)
same,growth inhibition,[4]; at 1.2 µM,5%
same,growth inhibition,[4]; at 3.7 µM,5%
same,growth inhibition,[4]; at 11.0 µM,51%
same,growth inhibition,[4]; at 33.0 µM,99% (active)
same,growth inhibition,[4]; at 100.0 µM,98% (active)
same,growth inhibition,[5]; at 1.2 µM,86% (active)
same,growth inhibition,[5]; at 3.7 µM,97% (active)
same,growth inhibition,[5]; [17],96% (active)
same,growth inhibition,[5]; at 11.0 µM,98% (active)
same,growth inhibition,[5]; at 33.0 µM,99% (active)
same,growth inhibition,[5]; [18],98% (active)
same,growth inhibition,[5]; at 50.0 µM,99.2% (active)
same,growth inhibition,[5]; at 100.0 µM,97% (active)
same,growth inhibition,[6]; at 1.2 µM,18%
same,growth inhibition,[6]; at 3.7 µM,52%
same,growth inhibition,[6]; [17],85% (active)
same,growth inhibition,[6]; at 11.0 µM,92% (active)
same,growth inhibition,[6]; at 33.0 µM,99% (active)
same,growth inhibition,[6]; [18],99% (active)
same,growth inhibition,[6]; at 50.0 µM,99.3% (active)
same,growth inhibition,[6]; at 100.0 µM,98% (active)
same,growth inhibition,[7]; at 1.2 µM,36%
same,growth inhibition,[7]; at 3.7 µM,56%
same,growth inhibition,[7]; at 11.0 µM,95% (active)
same,growth inhibition,[7]; at 33.0 µM,100% (active)
same,growth inhibition,[7]; at 100.0 µM,98% (active)
same,growth inhibition,[8]; [17],66%
same,growth inhibition,[8]; [18],99% (active)
same,growth inhibition,[8]; at 50.0 µM,99.2% (active)
same,growth inhibition,[9]; at 1.2 µM,6%
same,growth inhibition,[9]; at 3.7 µM,9%
same,growth inhibition,[9]; at 11.0 µM,38%
same,growth inhibition,[9]; at 33.0 µM,99% (active)
same,growth inhibition,[9]; at 100.0 µM,98% (active)
same,growth inhibition,[10]; [17],19%
same,growth inhibition,[10]; [18],99% (active)
same,growth inhibition,[10]; at 50.0 µM,94.6% (active)
same,growth inhibition,[11]; at 1.2 µM,42%
same,growth inhibition,[11]; at 3.7 µM,63%
same,growth inhibition,[11]; [17],63%
same,growth inhibition,[11]; at 11.0 µM,96% (active)
same,growth inhibition,[11]; at 33.0 µM,99% (active)
same,growth inhibition,[11]; [18],99% (active)
same,growth inhibition,[11]; at 50.0 µM,99.4% (active)
same,growth inhibition,[11]; at 100.0 µM,99% (active)
same,growth inhibition,[12]; at 1.2 µM,47%
same,growth inhibition,[12]; at 3.7 µM,69%
same,growth inhibition,[12]; at 11.0 µM,99% (active)
same,growth inhibition,[12]; at 33.0 µM,100% (active)
same,growth inhibition,[12]; at 100.0 µM,98% (active)
same,growth inhibition,[13]; at 1.2 µM,-3%
same,growth inhibition,[13]; at 3.7 µM,19%
same,growth inhibition,[13]; at 11.0 µM,61%
same,growth inhibition,[13]; at 33.0 µM,99% (active)
same,growth inhibition,[13]; at 100.0 µM,98% (active)
same,growth inhibition,[14]; at 1.2 µM,34%
same,growth inhibition,[14]; at 3.7 µM,39%
same,growth inhibition,[14]; at 11.0 µM,97% (active)
same,growth inhibition,[14]; at 33.0 µM,99% (active)
same,growth inhibition,[14]; at 100.0 µM,98% (active)
same,growth inhibition,[15]; [17],87% (active)
same,growth inhibition,[15]; [18],98% (active)
same,growth inhibition,[15]; at 50.0 µM,99.2% (active)
same,growth inhibition,[16]; at 1.2 µM,84% (active)
same,growth inhibition,[16]; at 3.7 µM,92% (active)
same,growth inhibition,[16]; at 11.0 µM,98% (active)
same,growth inhibition,[16]; at 33.0 µM,99% (active)
same,growth inhibition,[16]; at 100.0 µM,98% (active)
Cc1c2cc[n+](Cc3ccc(I)cc3)cc2c(C)c2c1[nH]c1ccccc12,growth inhibition,[1]; at 1.2 µM,39%
same,growth inhibition,[1]; at 3.7 µM,36%
same,growth inhibition,[1]; at 11.0 µM,96% (active)
same,growth inhibition,[1]; at 33.0 µM,98% (active)
same,growth inhibition,[1]; at 100.0 µM,95% (active)
same,growth inhibition,[2]; at 1.2 µM,10%
same,growth inhibition,[2]; at 3.7 µM,8%
same,growth inhibition,[2]; at 11.0 µM,89% (active)
same,growth inhibition,[2]; at 33.0 µM,98% (active)
same,growth inhibition,[2]; at 100.0 µM,97% (active)
same,growth inhibition,[3]; at 1.2 µM,30%
same,growth inhibition,[3]; at 3.7 µM,29%
same,growth inhibition,[3]; at 11.0 µM,34%
same,growth inhibition,[3]; at 33.0 µM,90% (active)
same,growth inhibition,[3]; at 100.0 µM,96% (active)
same,growth inhibition,[4]; at 1.2 µM,9%
same,growth inhibition,[4]; at 3.7 µM,-1%
same,growth inhibition,[4]; at 11.0 µM,90% (active)
same,growth inhibition,[4]; at 33.0 µM,97% (active)
same,growth inhibition,[4]; at 100.0 µM,96% (active)
same,growth inhibition,[5]; at 1.2 µM,18%
same,growth inhibition,[5]; at 3.7 µM,12%
same,growth inhibition,[5]; [17],5%
same,growth inhibition,[5]; at 11.0 µM,96% (active)
same,growth inhibition,[5]; at 33.0 µM,95% (active)
same,growth inhibition,[5]; [18],93% (active)
same,growth inhibition,[5]; at 50.0 µM,85.5% (active)
same,growth inhibition,[5]; at 100.0 µM,89% (active)
same,growth inhibition,[6]; at 1.2 µM,19%
same,growth inhibition,[6]; at 3.7 µM,8%
same,growth inhibition,[6]; [17],33%
same,growth inhibition,[6]; at 11.0 µM,96% (active)
same,growth inhibition,[6]; at 33.0 µM,97% (active)
same,growth inhibition,[6]; [18],95% (active)
same,growth inhibition,[6]; at 50.0 µM,87.2% (active)
same,growth inhibition,[6]; at 100.0 µM,95% (active)
same,growth inhibition,[7]; at 1.2 µM,12%
same,growth inhibition,[7]; at 3.7 µM,0%
same,growth inhibition,[7]; at 11.0 µM,94% (active)
same,growth inhibition,[7]; at 33.0 µM,97% (active)
same,growth inhibition,[7]; at 100.0 µM,96% (active)
same,growth inhibition,[8]; [17],74% (active)
same,growth inhibition,[8]; [18],94% (active)
same,growth inhibition,[8]; at 50.0 µM,85.8% (active)
same,growth inhibition,[9]; at 1.2 µM,14%
same,growth inhibition,[9]; at 3.7 µM,19%
same,growth inhibition,[9]; at 11.0 µM,92% (active)
same,growth inhibition,[9]; at 33.0 µM,97% (active)
same,growth inhibition,[9]; at 100.0 µM,94% (active)
same,growth inhibition,[10]; [17],17%
same,growth inhibition,[10]; [18],94% (active)
same,growth inhibition,[10]; at 50.0 µM,86% (active)
same,growth inhibition,[11]; at 1.2 µM,18%
same,growth inhibition,[11]; at 3.7 µM,18%
same,growth inhibition,[11]; [17],55%
same,growth inhibition,[11]; at 11.0 µM,97% (active)
same,growth inhibition,[11]; at 33.0 µM,96% (active)
same,growth inhibition,[11]; [18],94% (active)
same,growth inhibition,[11]; at 50.0 µM,83.3% (active)
same,growth inhibition,[11]; at 100.0 µM,89% (active)
same,growth inhibition,[12]; at 1.2 µM,-21%
same,growth inhibition,[12]; at 3.7 µM,-24%
same,growth inhibition,[12]; at 11.0 µM,87% (active)
same,growth inhibition,[12]; at 33.0 µM,97% (active)
same,growth inhibition,[12]; at 100.0 µM,96% (active)
same,growth inhibition,[13]; at 1.2 µM,35%
same,growth inhibition,[13]; at 3.7 µM,35%
same,growth inhibition,[13]; at 11.0 µM,95% (active)
same,growth inhibition,[13]; at 33.0 µM,97% (active)
same,growth inhibition,[13]; at 100.0 µM,96% (active)
same,growth inhibition,[15]; [17],35%
same,growth inhibition,[15]; [18],94% (active)
same,growth inhibition,[15]; at 50.0 µM,89.8% (active)
same,growth inhibition,[16]; at 1.2 µM,40%
same,growth inhibition,[16]; at 3.7 µM,31%
same,growth inhibition,[16]; at 11.0 µM,97% (active)
same,growth inhibition,[16]; at 33.0 µM,96% (active)
same,growth inhibition,[16]; at 100.0 µM,93% (active)
